The results in this text go back to PubChem BioAssay.

SMILES strings stand for the structures. A number with no mark means an inactive call. The rule behind the calls is not given here.

The test concerns the target Pantothenate synthetase (Mycobacterium tuberculosis (strain ATCC 25618 / H37Rv)) (UniProt P9WIL5). The test is described as follows: Recombinant Mtb pantothenate synthetase (PanC) inhibitors, coupled enzyme, confirmatory (AID 375).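 Note: 0% = full reaction with vehicle and 100% = no enzyme background.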 The following applies: coupled enzyme assay; at 10 µM, hits give high values.

Pantothenate synthetase (Mycobacterium tuberculosis (strain ATCC 25618 / H37Rv)), sequence (P9WIL5 whole entry, looked up): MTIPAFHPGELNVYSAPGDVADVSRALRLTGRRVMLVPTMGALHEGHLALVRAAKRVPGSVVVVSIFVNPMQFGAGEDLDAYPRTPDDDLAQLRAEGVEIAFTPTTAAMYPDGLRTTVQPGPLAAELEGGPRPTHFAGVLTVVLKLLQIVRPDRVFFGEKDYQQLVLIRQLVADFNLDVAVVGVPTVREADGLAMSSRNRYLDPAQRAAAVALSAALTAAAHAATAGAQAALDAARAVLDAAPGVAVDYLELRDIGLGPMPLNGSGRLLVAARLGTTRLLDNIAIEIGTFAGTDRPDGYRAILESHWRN

As to `CCOc1ccc(OCCCCN(C)C)cc1`, the inhibition (commonly the percentage by which the read-out fell short of the control) is 2%. In the case of `COC(=O)c1c(NC(=O)C2CC=CCC2C(=O)O)sc(C(N)=O)c1C` (configuration not stated) it was 1%; in that of `COc1ccc(OC)c(Nc2cc(-c3ccccc3)nc(N)n2)c1`, 1%. For the molecule `CC(C)CCNC(=O)NC(=O)COc1ccccc1C#N`, the inhibition was 4%. As to `COc1cc(N=c2ssnc2Cl)cc(OC)c1`, the inhibition was 1%. As for `COc1ccc(C(=O)CN2C3=NCCCN3c3ccccc32)cc1OC`, the inhibition was 0%. Take `O=C(Nc1cccc2ccccc12)N1CCOCC1`: the inhibition is 0%. In the case of `COc1cccc(-c2noc(C3CCCN(C(=O)Cc4ccccc4)C3)n2)c1` (configuration not stated) it was 0%. For `CCOc1cc(C2C(C(=O)OC(C)C)=C(C)N=C3SCCC(=O)N32)ccc1OC(C)=O` (configuration not stated), the inhibition is 0%. The value for `CCOC(=O)c1c(C)n(OCc2ccccc2)c2ccc3c(no[n+]3[O-])c12` was 0%. In the case of `O=C(NCc1cccs1)C(Cc1ccccc1)NS(=O)(=O)c1cccs1` (configuration not stated) it was 8%; in that of `COC(=O)Cc1csc(N)n1`, 0%. In the case of `O=C(Nc1nc(-c2ccccc2)cs1)C1CCCO1` (configuration not stated) it was 3%; in that of `CCOc1cccc(C(=O)N2CCCCC2c2cccnc2)c1` (configuration not stated), 0%; in that of `Cc1nn(C(=O)c2cc3sccc3[nH]2)c(C)c1C`, 0%. With `O=C(CCC(=O)N1CCN(S(=O)(=O)c2ccccc2)CC1)c1cccs1`, the inhibition was 9%. The value for `CC1CCCN(C(=O)c2cc3c(-c4ccc(Cl)cc4)nn(C)c3s2)C1` (configuration not stated) was 4%. In the case of `COc1cc(CC(=O)Oc2ccc3c(c2)OCO3)cc(OC)c1OC` it was 0%; in that of `CCN1CCN(C(c2ccc(F)cc2)c2nnnn2Cc2cccs2)CC1` (configuration not stated), 0%. With `CCCCOCCCNC(=O)c1cccs1`, the inhibition was 0%. In the case of `CC(=O)NC1(C(F)(F)F)NC(=O)N(CC(C)C)C1=O` (configuration not stated) it was 0%; in that of `NC(=O)C1CCN(c2nc(-c3ccccc3)nc3ccccc23)CC1`, 0%; in that of `CCCCN1CN(S(=O)(=O)c2cccs2)c2nc3ccccc3nc21`, 0%. As for `CCOC(=O)c1ccc(NC(=O)CSC2=NC(=O)C(CC)C(=O)N2)cc1` (configuration not stated), the inhibition was 3%.

In the case of `CCOC(=O)N1CCN(S(=O)(=O)c2cc(Cl)c(OC)cc2Cl)CC1`, the inhibition is 0%. In the case of `COc1ccc(CN2CC(C(=O)NCc3ccccn3)CC2=O)cc1` (configuration not stated) it was 5%. In the case of `Cc1ccc(S(=O)(=O)N2CCN(C(=O)CN3CCOCC3)C2C(C)C)cc1` (configuration not stated) it was 0%; in that of `CCOc1ccc(S(=O)(=O)N2CCN(c3ccc(C)cc3C)CC2)cc1`, 0%; in that of `CCCc1cc(=O)oc2cc(C)cc(OC(=O)c3ccco3)c12`, 0%. In the case of `CC1(C)CC(=O)CC(C2(O)C(=O)N(Cc3ccccc3)c3ccccc32)O1` (configuration not stated) it was 0%; in that of `OC(CCN1CCCCC1)(c1ccccc1)C1CCCCC1` (configuration not stated), 0%; in that of `CCN(C(=O)c1c(OC)cccc1OC)c1nnc(-c2cccnc2)s1`, 0%.

For `CN1CCN(C(=O)c2ccc3c(=O)n(CCc4ccccc4)c(=S)[nH]c3c2)CC1`, the inhibition is 0%. The value for `Cc1ccc(-c2nnc(N3CCN(C(=O)CN4C(=O)c5ccccc5C4=O)CC3)c3ccccc23)cc1` was 0%; that for `Cc1cc2oc(=O)cc(CN3CCN(Cc4ccc5c(c4)OCO5)CC3)c2cc1C` was 0%; that for `C=CCNC(=O)c1cc(-c2ccccc2O)on1` was 0%. The value for `CC(C)Nc1ncnc2c1cnn2-c1ccccc1` was 0%; that for `COc1cc(-c2c(C#N)c(N)nc3c2CCCC3)cc(OC)c1OC` was 5%. As for `O=C(NCc1ccco1)c1cccn2c(=O)c3sccc3nc12`, the inhibition was 4%. The value for `Cc1ccc(S(=O)(=O)NCCCNC(=O)N2CCOCC2)cc1` was 0%; that for `CCN1CCN(CCCNC(=O)C2c3ccccc3C(=O)N(C)C2c2ccc(OC)cc2)CC1` (configuration not stated) was 0%.

Regarding `COc1ccc(C2CC(=O)c3c(C)nc(N4CCN(c5ccccc5)CC4)nc3C2)cc1` (configuration not stated), the inhibition is 0%.

Regarding `CCOc1cc(C(=O)NCC2CCCO2)cc(OCC)c1OCC` (configuration not stated), the inhibition was 3%. As for `Cc1cc(C)n2nc(S(=O)(=O)N(C)c3ccccc3)nc2n1`, the inhibition was 0%. In the case of `C/C(N)=C(/C#N)C(=O)COC(=O)COc1ccc(Cl)cc1` it was 5%.

As to `Cc1cccc(Nc2ncc3c(n2)CC(c2ccco2)CC3=O)c1` (configuration not stated), the inhibition is 1%.

Take `COc1ccc(-c2c(C(F)(F)F)oc3c(CN4CCN(C)CC4)c(O)ccc3c2=O)cc1`: the inhibition is 4%.
